# Earlier results in PubChem BioAssay AID977611.
# Among all 3,900 compounds or so, about 3,900 (100%) were called active. The limit is not given here; nearly all actives have Kd up to about 4200 µM. The set was probably picked from earlier hits. The list shows a part of the results. Numbered stars: 1 amine (or outer) side, 2 acyl side, 3 side chain; on linkers, the order of the positions; unused ones are H or OH. Square brackets hold non-standard residues; d marks the D form. Peptide text beside a SMILES is read from it. X2 = C[C@@H](O)C(C)(C)n1cc([C@@H](O)[C@H](N[*:1])C(=O)[*:2])c2ccccc21; Ala(3R-Me,3-isobutenyl) = CC(C)=C[C@@H](C)[C@H](N)C(=O)O; NMeLeu(5-OH,4R) = CN[C@@H](C[C@@H](C)CO)C(=O)O; Phe(βR-OMe) = CO[C@H](c1ccccc1)[C@H](N)C(=O)O; NMeL = CN[C@@H](CC(C)C)C(=O)O
# Assay: PubChem AID 977611
# Conditions: PDB protein-ligand complexes, literature Kd
structure (smiles),measurement,setting,value
O=C1N[C@@H](c2ccc(O)cc2)c2c(-c3ccccc3)n[nH]c21,Kd,"protein: Capsid protein p24, PDB entry 4u0f",1.2 µM (active)
CC(C)C[C@H](NC(=O)CNC(=O)[C@@H](N)CCC(N)=O)C(=O)N[C@@H](CC(C)C)C(=O)N[C@@H](CC(=O)O)C(=O)N[C@@H](C)C(=O)N[C@@H](CC(C)C)C(=O)N[C@@H](CC(=O)O)C(=O)N[C@@H](CC(C)C)C(=O)N[C@@H](C)C(=O)N[C@@H](CO)C(=O)O,Kd,"protein: 14-3-3 protein zeta/delta, PDB entry 4n7g",2.2 µM (active)
CC(C)C[C@H](NC(=O)[C@H](CO)NC(=O)[C@H](CC(=O)O)NC(=O)[C@H](CC(C)C)NC(=O)[C@H](CC(C)C)NC(=O)[C@H](CC(=O)O)NC(=O)[C@H](CC(=O)O)NC(=O)[C@@H](NC(=O)[C@H](CCC(N)=O)NC(=O)[C@H](CC(=O)O)NC(=O)[C@H](CCC(N)=O)NC(=O)[C@H](CO)NC(=O)[C@H](C)NC(=O)[C@@H](NC(=O)[C@@H](NC(=O)CNC(=O)[C@H](C)N)C(C)C)C(C)C)C(C)C)C(=O)NCC(=O)N[C@@H](Cc1ccccc1)C(=O)O,Kd,"protein: Chemotaxis protein cheY, PDB entry 2pl9",67.4 µM (active)
O=C(O)Cc1ccc(N2C(=O)C(O)=C(C(=O)c3ccc(Cl)s3)[C@@H]2c2cc(Br)cs2)cc1,Kd,"protein: Polymerase cofactor Ebola virus VP35, PDB entry 4ibf",36.8 µM (active)
Cc1cc(C)c([C@H]2C(C(=O)c3cccs3)=C(O)C(=O)N2c2ccc(CC(=O)O)cc2)cc1C,Kd,"protein: Polymerase cofactor Ebola virus VP35, PDB entry 4ibb",271 µM (active)
CN[C@@H](C)Cc1ccccc1,Kd,"protein: Anti-METH scFv, PDB entry 4gqp",0.00025 µM (active)
"CO[C@H](c1ccccc1)[C@@H]1NC(=O)[C@H](C)NC(=O)[C@H](C[C@@H](C)CO)N(C)C(=O)[C@H]([C@H](O)c2cn(C(C)(C)[C@@H](C)O)c3ccccc23)NC(=O)[C@H]([C@H](C)C=C(C)C)NC(=O)[C@H](CC(C)C)N(C)C(=O)[C@H](C(C)C)NC1=O (cyclo(A[Phe(βR-OMe)]V[NMeL][Ala(3R-Me,3-isobutenyl)][X2][NMeLeu(5-OH,4R)]))",Kd,"protein: Probable ATP-dependent Clp protease ATP-binding subunit(F2Y mutant), PDB entry 3wdd",0.78 µM (active)
same,Kd,"protein: Probable ATP-dependent Clp protease ATP-binding subunit, PDB entry 3wdc",0.012 µM (active)
same,Kd,"protein: Probable ATP-dependent Clp protease ATP-binding subunit, PDB entry 3wde",0.124 µM (active)
CNC(=O)Nc1cc(Br)cc(NC(=O)NS(=O)(=O)c2cc(C)c(CCOC)s2)n1,Kd,"protein: Fructose-1,6-bisphosphatase 1, PDB entry 4mjo",0.6 µM (active)
CNC(=O)C[C@H](C)O[P+](O)(O)OC,Kd,"protein: Lysozyme C, PDB entry 4tun",3.87 µM (active)
CO[C@]1(C(=O)O)C[C@H](O)[C@@H](NC(=O)CO)[C@H]([C@H](O)[C@H](O)CO)O1,Kd,"protein: Outer capsid protein VP4, PDB entry 3tay",420 µM (active)
CC(=O)N[C@H]1[C@H]([C@H](O)[C@H](O)CO)O[C@@](OC[C@H]2O[C@@H](O)[C@H](O)[C@@H](O)[C@H]2O)(C(=O)O)C[C@@H]1O,Kd,"protein: H5 (VN1194) Influenza Virus Haemagglutinin, PDB entry 4bgx",17000 µM (active)
same,Kd,"protein: Hemagglutinin HA1, PDB entry 4kon",0.33 µM (active)
same,Kd,"protein: Hemagglutinin(mutant form), PDB entry 4k67",372 µM (active)
same,Kd,"protein: Hemagglutinin, PDB entry 4k64",1000 µM (active)
same,Kd,"protein: Telomeric repeat-binding factor 2, PDB entry 4lkk",1.2 µM (active)
same,Kd,"protein: neuraminidase, PDB entry 4gzx",645 µM (active)
CC(=O)N[C@H]1[C@H]([C@H](O)[C@H](O)CO)O[C@@H](C(=O)O)C[C@@H]1O,Kd,"protein: hemagglutinin with F95Y mutation of influenza virus B/Lee/40(F95Y mutant), PDB entry 4nrk",0.024 µM (active)
same,Kd,"protein: hemagglutinin with F95Y mutation of influenza virus B/Lee/40, PDB entry 4nrl",0.0024 µM (active)
CC(=O)N[C@H]1[C@H]([C@H](O)[C@H](O)CO)O[C@@](O[C@H]2[C@@H](O)[C@@H](CO)O[C@@H](O[C@H]3[C@H](O)[C@@H](O)[C@@H](O)O[C@@H]3CO)[C@@H]2O)(C(=O)O)C[C@@H]1O,Kd,"protein: Carbohydrate binding domain from Streptococcus pneumoniae NanA sialidase, PDB entry 4c1w",0.00039 µM (active)
CC(=O)N[C@@H]1[C@@H](O[C@@H]2O[C@@H](C)[C@@H](O)[C@@H](O)[C@@H]2O)[C@H](O[C@@H]2O[C@H](CO)[C@H](O)[C@H](O[C@]3(C(=O)O)C[C@H](O)[C@@H](NC(C)=O)[C@H]([C@H](O)[C@H](O)CO)O3)[C@H]2O)[C@@H](CO)O[C@@H]1O,Kd,PDB entry 4dxg,0.087 µM (active)
CC(=O)N[C@H]1[C@H]([C@H](O)[C@H](O)CO)O[C@@](O[C@@H]2[C@@H](O)[C@H](O)O[C@H](CO)[C@@H]2O)(C(=O)O)C[C@@H]1O,Kd,"protein: Hemagglutinin(mutant form), PDB entry 4k66",554 µM (active)
CC(=O)N[C@@H]1[C@@H](O)[C@H](O[C@@H]2O[C@H](CO)[C@H](O)[C@H](O[C@]3(C(=O)O)C[C@H](O)[C@@H](NC(C)=O)[C@H]([C@H](O)[C@H](O)CO)O3)[C@H]2O)[C@@H](CO)O[C@H]1O,Kd,"protein: Hemagglutinin, PDB entry 4k63",60 µM (active)
same,Kd,"protein: Neuraminidase, PDB entry 4gzw",30 µM (active)
same,Kd,"protein: hemagglutinin, PDB entry 4lkg",0.16 µM (active)
same,Kd,"protein: hemagglutinin, PDB entry 4lkj",0.2 µM (active)
CC(=O)N[C@H]1[C@H]([C@H](O)[C@H](O)CO)O[C@@](O)(C(=O)O)C[C@@H]1O,Kd,"protein: hemagglutinin, PDB entry 4lkh",1000 µM (active)
CC(=O)N[C@H]1[C@H](O[C@@H]2[C@@H](O)[C@H](O)O[C@H](CO)[C@@H]2O)O[C@H](CO)[C@@H](O[C@@H]2O[C@H](CO)[C@H](O)[C@H](O[C@]3(C(=O)O)C[C@H](O)[C@@H](NC(C)=O)[C@H]([C@H](O)[C@H](O)CO)O3)[C@H]2O)[C@@H]1O,Kd,"protein: Hemagglutinin HA1, PDB entry 4kom",0.1 µM (active)
CC(=O)N[C@H]1[C@H]([C@H](O)[C@H](O)CO)O[C@@](O[C@H]2[C@@H](O)[C@@H](CO)O[C@@H](O[C@H]3[C@H](O)[C@@H](O)[C@H](O)O[C@@H]3CO)[C@@H]2O)(C(=O)O)C[C@@H]1O,Kd,"protein: Human galectin-3 CRD K176L mutant, PDB entry 4lbl",11 µM (active)
same,Kd,"protein: wildtype Human galectin-3 CRD, PDB entry 4lbo",1.7 µM (active)
O=C(NC[C@@H](COC(=O)c1cc(O)c(O)c(O)c1)OC(=O)c1cc(O)c(O)c(O)c1)Oc1cccc(C(F)(F)F)c1,Kd,"protein: Plasminogen activator inhibitor 1, PDB entry 4g8o",0.022 µM (active)
same,Kd,"protein: Plasminogen activator inhibitor-1, PDB entry 4g8r",0.022 µM (active)
C[C@H]1N[C@@H]2[C@@H](O)[C@H](O)[C@@H](CO)O[C@@H]2S1,Kd,"protein: BETA-N-ACETYLHEXOSAMINIDASE, PDB entry 4az5",1.02 µM (active)
same,Kd,"protein: BETA-N-ACETYLHEXOSAMINIDASE, PDB entry 4azc",1.38 µM (active)
CN1Cc2c(ccc3c2OCO3)-c2ccc3cc4c(cc3c21)OCO4,Kd,"protein: Chitinase A(W275G mutant), PDB entry 3as0",28 µM (active)
same,Kd,"protein: Chitinase A, PDB entry 3arv",2.3 µM (active)
N[C@@H](CCC(=O)N[C@@H](CSCCN(CCCl)c1ccc(CCCC(=O)O)cc1)C(=O)NCC(=O)O)C(=O)O,Kd,"protein: Glutathione S-transferase A1, PDB entry 4hj2",2950 µM (active)
